ClpP mod = qHTS Assay for Activators of ClpP | ATP-dependent Clp protease proteolytic subunit (Bacillus subtilis (strain 168)), P80244 | purified B. subtilis ClpP, FRET peptide cleavage, 20 min | Potency, µM (series often up to 57.5 µM), for the others: top-dose activity change, negative = active | hit rate 1.9% among 340,000; active = well fitted falling curve with a large enough effect; inconclusive = small, poorly fitted or top-dose-only effect; inactive = no such curve, though single readings can be large or run the other way; note: the source files actives as falling curves though it sought activators and does not explain the sign; nearly all actives have a fitted effect of over 65% in size
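ClpP 10 microg/mL final, pH 8 Tris/KCl buffer with BSA, glycerol, Tween-20; compound pinned in; FRET-FV substrate; RT 20 min; Ex320/Em430; ΔFRET vs ADEP 5.8 microM, DMSO, no enzyme.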
TDP1 cell noCPT = qHTS for Inhibitors of human tyrosyl-DNA phosphodiesterase 1 (TDP1): qHTS in cells in absence of CPT | DT40 Tdp1-/- hTDP1 cells, no CPT, ATP luminescence, 48 h | Potency, µM (doses to about 46.2 µM), for inactives: at the highest dose activity change, negative = growth inhibition, actives largely listed as inhibitors | hit rate 15% among 420,000; note: % is set by controls: 0 for no effect and ±100 for the full control effect; nearly all actives have a fitted effect of over 55% in size
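Stably hTDP1-transfected Tdp1-null chicken DT40 cells were treated with library compounds minus camptothecin and grown for at least 48 hr at 37 °C, after which cellular ATP was quantified by luminescence.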
TDP1 inh = blocks human tyrosyl-DNA phosphodiesterase 1. Q9NUW8. recombinant TDP1, AlphaScreen DNA substrate cleavage. Potency, µM (series often up to 130 µM), without a hit: top-dose activity change, negative = inhibition, most hits filed as inhibitors. hit rate 0.28% among 350,000. AID 485290; note: % is set by controls: 0 for no effect and ±100 for the full control effect; nearly all actives have a fitted effect of over 40% in size
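Compounds were preincubated with Tdp1 (1 nM final) for 15 min at room temperature before substrate (15 nM final) started a 5 min reaction; beads (10 ug/ml final) were then added for 10 min before AlphaScreen detection.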
DT40 TDP1 CPT = growth inhibition of DT40 Tdp1-/-;hTDP1 cells with camptothecin (screen for TDP1 inhibitors) | chicken DT40 Tdp1-/-;hTDP1 cells + 20 nM CPT, ATP luminescence, 48 h | Potency, µM (doses to about 46.2 µM), for the others: top-dose activity change, negative = growth inhibition, hits mostly inhibitors | hit rate 12% among 420,000; note: % is set by controls: 0 for no effect and ±100 for the full control effect; nearly all actives have a fitted effect of over 55% in size
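Chicken DT40 Tdp1-/- cells stably complemented with human TDP1 were seeded at 400 cells/well in medium containing 20 nM camptothecin, exposed to pin-transferred compounds, and grown at 37 °C for at least 48 hr. Viability was read as ATP luminescence.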
Active calls of the source: *; ? = inconclusive; . = no result given; [ ] = remark or other dose. The list is not random: actives were taken first. Their share in the collection is about 17%. Unless noted, calls come from the whole dose curve; as a rule, active = well fitted curve in the direction sought with a large enough effect; inconclusive = small, poorly fitted or top-dose-only effect, or another doubt; inactive = no such curve, though single readings can be large; an effect the other way counts as inactive or inconclusive. Potency is the fitted concentration of half-maximal effect.

SMILES	ClpP mod	TDP1 cell noCPT	TDP1 inh	DT40 TDP1 CPT
CC(=O)c1c(C)n(-c2ccc(Cl)cc2)c2ccc(O)cc12	.	-19.8%	.	?
O=C(Nc1nc2n(n1)C(c1ccccc1)C=C(c1ccccc1)N2)c1ccco1 (stereo not given)	-4.3%	10.9%	4.2%	6.2%
CNC[C@@H](O)[C@@H](O)[C@H](O)[C@H](O)CO	.	.	2.1%	.
Nc1ccc2c3c(ccc([N+](=O)[O-])c13)CC2	0.3%	7.31µM*	.	?
Cc1n[nH]c(C)c1N1C(=O)c2cccc3c(N4CCCCCC4)ccc(c23)C1=O	-0.5%	23.1µM*	2.8%	?
CCS(=O)(=O)N1CCN(c2ccc([N+](=O)[O-])c(NCc3ccccc3)c2)CC1	9.8%	?	-1.9%	?
CCC1(CC)NC(=O)N(CC(=O)N2CCN(c3ccccc3F)CC2)C1=O	-1.2%	-29.1%	0.2%	-4.9%
COc1ccccc1N(C)S(=O)(=O)c1ccc(C(=O)N(C)Cc2cccc(F)c2)cc1	0.7%	16.4µM*	.	16.4µM*
CCn1c(=O)c(C(=O)NCCc2ccc(OC)c(OC)c2)c(O)c2ccccc21	?	20.6µM*	.	16.4µM*
COc1ccc([C@H]2N[C@]3(CCCN(Cc4ccc(C)cc4)C3=O)[C@H]3C(=O)N(Cc4ccccc4)C(=O)[C@@H]23)cc1	-0.9%	16.4µM*	.	?
C=CCn1c(SCC(=O)Nc2sc3c(c2C#N)CCC(C)C3)nc2cc(C(=O)O)ccc2c1=O (stereo not given)	.	-7.7%	44.7µM*	12.2%
Cc1cccc(C)c1OCC(=O)N1CC2(C)CC1CC(C)(C)C2 (stereo not given)	-1.0%	14.1µM*	3.0%	?
CCC(CC)NC(=O)CSc1ccc(S(=O)(=O)N2CCCCC2)cn1	-2.0%	?	-4.3%	?
CSc1nc(Oc2ccc(F)cc2)c2ccccc2n1	-18.4%	-8.0%	.	3.8%
COc1ccc(/C=N/NC(=S)NCCc2ccccc2)cc1	-5.0%	25.9µM*	.	18.4µM*
Cc1ccc(OCCn2c(=S)[nH]c3ccccc32)c(C(C)C)c1	0.1%	?	2.0%	25.9µM*
Clc1cccc(-n2ncc3c(NC4CCCCC4)ncnc32)c1	-6.4%	18.4µM*	2.6%	?
CN(Cc1ccc(OC(F)F)cc1)C(=O)c1cccc(S(=O)(=O)N2CCN(Cc3ccccc3)CC2)c1	.	8.2µM*	.	9.2µM*
O=C(Nc1cccc(C(=O)O)c1)/C(=C\c1cccc([N+](=O)[O-])c1)NC(=O)c1ccc(Br)cc1	0.2%	-3.5%	.	10.0%
CCn1c(COc2ccccc2C)nnc1SCC(=O)OC	-0.2%	-2.8%	4.2%	-12.9%
Nc1ccc2oc3ccccc3c2c1	17.8µM*	?	4.2%	0.8%
CCc1ccc(NC(=O)C(Cc2ccccc2)NS(=O)(=O)c2ccc3c(c2)CCN3C(C)=O)cc1 (stereo not given)	0.8%	?	-7.0%	?
CCN1CCN(CC(=O)n2c3c(c4ccccc42)CC(C)CC3)CC1 (stereo not given)	-6.8%	18.4µM*	7.8%	?
[O-][n+]1c2ccccc2c2n1CCN1CCOC21c1ccc(Cl)cc1 (stereo not given)	-2.8%	7.31µM*	1.1%	2.06µM*
CN(C)c1ccc(CC(=O)N2CCCC(c3cc(C(=O)Nc4ccc5c(c4)OCO5)no3)C2)cc1 (stereo not given)	-0.1%	13µM*	.	16.4µM*
SMILES	ClpP mod	TDP1 cell noCPT	TDP1 inh	DT40 TDP1 CPT
COc1ccccc1NC(=O)NC1CCS(=O)(=O)C1 (stereo not given)	.	-4.1%	3.7%	20.4%
COc1ccc(C2C=C(c3ccc(Cl)cc3)Nc3nc(NC(C)=O)nn32)cc1 (stereo not given)	.	.	8.0%	.
COc1ccccc1N(C)S(=O)(=O)c1ccc(C(=O)Nc2ccncc2)cc1	1.8%	18.4µM*	.	?
CCCOC(c1ccccc1)(c1ccc(C(F)(F)F)cc1)C(Oc1nc(C)cc(C)n1)C(=O)O (stereo not given)	1.2%	20.6µM*	2.6%	18.4µM*
COC(=O)c1sc(-c2ccc(C(C)(C)C)cc2)cc1NC(=O)CSCC(=O)O	4.4%	?	6.5%	?
Cc1ccccc1NC(=O)c1ccc2c(c1)c(C)c(C)n2Cc1ccccc1	-10.6%	4.11µM*	7.9%	7.31µM*
S=c1[nH]c2ccccc2n1CCOc1ccccc1	0.0%	-0.4%	.	-1.9%
Cc1ccc(N=C2NC(=O)/C(=C/c3cccn3C)S2)cc1C	.	9.2µM*	9.4%	20.6µM*
Cc1ccc(C(=O)Nc2cc(S(=O)(=O)N3CCOCC3)ccc2N2CCCC2)cc1	2.0%	?	1.7%	-14.9%
C#CCNC(=O)C1=C[C@@H](c2ccc3c(c2)OCO3)C[C@@H](OCc2ccc(CO)cc2)O1	-4.8%	?	.	?
COc1ccccc1NC(=O)c1cnc(SCC(=O)NCC2CCCO2)n(C)c1=O (stereo not given)	-0.7%	?	-0.3%	10.3µM*
COc1ccccc1C1CC(=O)N(c2cccc(C(F)(F)F)c2)C2=C1C(=O)OC2 (stereo not given)	-0.9%	?	-1.9%	8.2µM*
Cc1ccc(N=C2NC(=O)/C(=C\c3ccsc3)S2)c(C)c1	1.7%	?	0.0%	16.4µM*
CN(CC1(C)CCCO1)S(=O)(=O)c1ccc(Cl)c(S(N)(=O)=O)c1 (stereo not given)	.	-2.3%	.	?
CC(OC(=O)/C=C/c1ccccc1)C(=O)Nc1cccc(C#N)c1 (stereo not given)	0.8%	16.4µM*	0.0%	16.4µM*
COC(=O)c1ccc(C23CC4(C2)[C@H](CN(Cc2cccnc2)[C@@H]4c2ccccc2)C3c2ccccc2)cc1 (stereo not given in full)	0.5%	23.1µM*	11.1%	23.1µM*
O=C1CCCC2=C1C1(CCC1)N=C(Nc1nc3ccccc3o1)N2	.	.	1.4%	.
CCC(NC(=O)c1ccccc1O)c1ccccc1 (stereo not given)	31.6µM*	?	0.0%	?
O=S(=O)(c1cccs1)N1CCN(c2ncccn2)CC1	-15.6%	-26.2%	2.2%[56.1 µM]	-10.5%
COc1cc(C(=O)Nc2ccc3nc(SCc4ccccc4)sc3c2)cc(OC)c1OC	?	14.6µM*	3.6%	13µM*
Cc1ccc(-c2csc(NCCn3c(-c4ccncc4)nc4cc(C(F)(F)F)ccc43)n2)cc1	1.4%	?	2.3%	29.1µM*
COc1ccc(CCNC(=O)c2cc3c(=O)oc4ccc(C)cc4c3s2)cc1OC	-13.6%	?	5.8%	?

Screening data from PubChem.
